# Records with an inconclusive call do not appear. Where a call stands in place of a potency, no number is given. Calls of active or inactive are those of the source. Unless noted, the call rests on the fitted dose curve; in most records, active means well fitted curve in the direction sought with a large enough effect in the repeat runs; inconclusive means weak or mixed curves; inactive means no such curve, though single readings can be large; an effect the other way counts as inactive or inconclusive.
# Experiments:
# [1] = A CellTox Green Cytotoxicity Assay to monitor cytotoxicity in HepG2 cells - 0 hour (AID 1224882); further: nearly all actives have a fitted effect of over 35% in size; further: potency means the concentration at half of the fitted maximal effect
# In short: (§1)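 Read-out is fluorescence of a cyanine dye excluded from live cells that stains DNA of dead HepG2 cells, with signal proportional to cytotoxicity. Plates were read at 0, 8, 16, 24, 32 and 40 h after compound addition.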
# [2] = A CellTox Green Cytotoxicity Assay to monitor cytotoxicity in HEK293 cells - 8 hour (AID 1224884); further: nearly all actives have a fitted effect of over 35% in size
# In short: (§2)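 Nonlytic real-time cytotoxicity: HEK293 + CellTox Green reagent plated, 5 h preincubation, pintool compound addition (23 nL in DMSO), 37 C for 40 h, fluorescence measured at successive time points.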
# [3] = A CellTox Green Cytotoxicity Assay to monitor cytotoxicity in HEK293 cells - 16 hour (AID 1224888); further: nearly all actives have a fitted effect of over 35% in size
# In short: as §2
# [4] = qHTS RealTime-Glo MT Cell Viability Assay in HepG2 cells - 0 hour (AID 1224889); further: nearly all actives have a fitted effect of over 50% in size
# In short: (§3)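 Cells + NanoLuc/prosubstrate dispensed (600 cells/well) → 5 h at 37 C/5% CO2 → compounds in DMSO transferred → 40 h incubation at 37 C, luminescence read at 0, 8, 16, 24, 32, 40 h.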
# [5] = A CellTox Green Cytotoxicity Assay to monitor cytotoxicity in HepG2 cells - 8 hour (AID 1224890); further: nearly all actives have a fitted effect of over 45% in size; further: potency means the concentration at half of the fitted maximal effect
# In short: as §1
# [6] = qHTS assay to identify small molecule antagonists of the estrogen receptor alpha (ER-alpha) signaling pathway using the BG1 cell line in the presence of 0.1 nM 17-beta-estradiol - cell viability counter screen (AID 1259241); further: nearly all actives have a fitted effect of over 40% in size
# In short: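 Viability in VM7Luc4E2 cells after 22 hr compound exposure under 0.1 nM 17beta-estradiol stimulation, by CellTiter-Fluor.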
# [7] = qHTS assay to identify small molecule antagonists of the androgen receptor (AR) signaling pathway using the MDA cell line in the presence of 0.5 nM R1881 - cell viability counter screen (AID 1259242); further: nearly all actives have a fitted effect of over 45% in size
# In short: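 Counter screen for cytotoxicity run in the same wells as the AR antagonist reporter screen: MDA-kb2 cells were treated 16 hr with test compounds and 0.5 nM R1881, then live-cell protease activity was measured by fluorescence.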
# [8] = qHTS assay to identify small molecule HDAC inhibitors (AID 1259364); further: top concentration of the series differs between compounds; nearly all actives have a fitted effect of over 45% in size
# In short: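 Luminescence from a cell-permeant luminogenic class I/II HDAC substrate reports endogenous deacetylase activity in intact HCT-116 cells treated with compounds for 2 h.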
# [9] = qHTS assay to identify small molecule HDAC inhibitors - cell viability counter screen (AID 1259365); further: series mostly up to about 92 µM; nearly all actives have a fitted effect of over 50% in size
# In short: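 Cytotoxicity was gauged in wild-type HCT-116 cells after a brief 2hr treatment with DMSO-dissolved compounds at 37C and 5% CO2, using CellTiter-Glo luminescence developed for 30min at room temperature.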
# [10] = qHTS assay to identify small molecule agonists of the sonic hedgehog signaling (Shh) pathway - cell viability counter screen (AID 1259366); further: nearly all actives have a fitted effect of over 50% in size; further: potency means the concentration at half of the fitted maximal effect
# In short: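 Stable Gli1-Luc NIH/3T3 clone, 2,000 cells/well. Compound exposure 24hr at 37C. Read-out: CellTiter-Fluor fluorescence.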
# [11] = qHTS assay to identify small molecule antagonists of the sonic hedgehog signaling (Shh) pathway - cell viability counter screen (AID 1259367); further: nearly all actives have a fitted effect of over 55% in size; further: potency means the concentration at half of the fitted maximal effect
# In short: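 Seed 3T3 Gli1-Luc cells at 2,000 per well; incubate 4 hr; add compound in DMSO, then conditioned medium; incubate at 37C with 5% CO2; add CellTiter-Fluor after 23 hr; read fluorescence 1 hr later.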
# [12] = A CellTox Green Cytotoxicity Assay to monitor cytotoxicity in HEK293 cells - 32 hour (AID 1224881); further: nearly all actives have a fitted effect of over 40% in size
# In short: as §2
# [13] = A CellTox Green Cytotoxicity Assay to monitor cytotoxicity in HepG2 cells - 32 hour (AID 1224883); further: nearly all actives have a fitted effect of over 50% in size
# In short: as §1
# [14] = qHTS RealTime-Glo MT Cell Viability Assay in HepG2 cells - 16 hour (AID 1224885); further: nearly all actives have a fitted effect of over 50% in size
# In short: as §3
# [15] = qHTS RealTime-Glo MT Cell Viability Assay in HEK293 cells - 8 hour (AID 1224887)
# In short: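 Cells were seeded together with NanoLuc luciferase and a prosubstrate that viable cells reduce to a luciferase substrate. After a 5 h incubation at 37 C/5% CO2, compounds were added and luminescence was measured repeatedly during 40 h of treatment.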
# [16] = qHTS assay to identify small molecule phospholipidosis (PLD) inducers (AID 1259344; active means well fitted curve in the direction sought with a large enough effect; an effect the other way counts as inactive or inconclusive)
# In short: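 Quantitative HTS in HepG2: compound plus LipidTOX Red dye for 24 h, paraformaldehyde fixation with Hoechst 33342, widefield high-content imaging; amiodarone as positive and DMSO as negative control.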
# [17] = qHTS RealTime-Glo MT Cell Viability Assay in HEK293 cells - 24 hour (AID 1224886)
# In short: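 Tox21 10K qHTS, HEK293, 600 cells/well, RealTime-Glo reagent co-dispensed with cells; 5 h preincubation, compound by pintool, 37 C, luminescence at 0–40 h.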
# [18] = molecular target: Estrogen receptor (Homo sapiens) (UniProt P03372); test: qHTS assay to identify small molecule antagonists of the estrogen receptor alpha (ER-alpha) signaling pathway using the BG1 cell line in the presence of 0.1 nM 17-beta-estradiol (AID 1259244); further: nearly all actives have a fitted effect of over 50% in size
# Sequence of Estrogen receptor (Homo sapiens) (P03372 whole entry, looked up): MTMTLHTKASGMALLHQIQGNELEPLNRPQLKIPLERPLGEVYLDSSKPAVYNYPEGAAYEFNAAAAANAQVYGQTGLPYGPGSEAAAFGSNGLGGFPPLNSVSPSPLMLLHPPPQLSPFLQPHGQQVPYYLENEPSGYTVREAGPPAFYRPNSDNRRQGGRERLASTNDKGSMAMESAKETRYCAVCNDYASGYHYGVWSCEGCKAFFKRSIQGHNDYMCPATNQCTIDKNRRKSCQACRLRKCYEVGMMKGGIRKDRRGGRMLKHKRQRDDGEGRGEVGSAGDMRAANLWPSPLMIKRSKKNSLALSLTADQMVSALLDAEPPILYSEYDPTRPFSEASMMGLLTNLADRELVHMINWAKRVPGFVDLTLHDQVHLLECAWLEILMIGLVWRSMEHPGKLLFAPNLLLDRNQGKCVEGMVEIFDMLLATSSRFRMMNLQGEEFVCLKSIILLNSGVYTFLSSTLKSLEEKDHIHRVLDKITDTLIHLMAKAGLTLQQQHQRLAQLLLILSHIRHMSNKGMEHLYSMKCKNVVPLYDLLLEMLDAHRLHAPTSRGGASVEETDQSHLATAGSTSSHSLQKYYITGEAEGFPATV
# In short: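 Cells: VM7Luc4E2, endogenous ER-alpha, 4x ERE-luc stable. Pre-culture 5 d, phenol red-free, charcoal-stripped FBS. Plated 24 h, compound + E2 0.1 nM final, 22 h 37C/5% CO2. Readout ONE-Glo luminescence.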
# [19] = molecular target: Androgen receptor (Homo sapiens) (UniProt P10275); test: qHTS assay to identify small molecule antagonists of the androgen receptor (AR) signaling pathway using the MDA cell line in the presence of 0.5 nM R1881 (AID 1259243)
# Sequence of Androgen receptor (Homo sapiens) (P10275 whole entry, looked up): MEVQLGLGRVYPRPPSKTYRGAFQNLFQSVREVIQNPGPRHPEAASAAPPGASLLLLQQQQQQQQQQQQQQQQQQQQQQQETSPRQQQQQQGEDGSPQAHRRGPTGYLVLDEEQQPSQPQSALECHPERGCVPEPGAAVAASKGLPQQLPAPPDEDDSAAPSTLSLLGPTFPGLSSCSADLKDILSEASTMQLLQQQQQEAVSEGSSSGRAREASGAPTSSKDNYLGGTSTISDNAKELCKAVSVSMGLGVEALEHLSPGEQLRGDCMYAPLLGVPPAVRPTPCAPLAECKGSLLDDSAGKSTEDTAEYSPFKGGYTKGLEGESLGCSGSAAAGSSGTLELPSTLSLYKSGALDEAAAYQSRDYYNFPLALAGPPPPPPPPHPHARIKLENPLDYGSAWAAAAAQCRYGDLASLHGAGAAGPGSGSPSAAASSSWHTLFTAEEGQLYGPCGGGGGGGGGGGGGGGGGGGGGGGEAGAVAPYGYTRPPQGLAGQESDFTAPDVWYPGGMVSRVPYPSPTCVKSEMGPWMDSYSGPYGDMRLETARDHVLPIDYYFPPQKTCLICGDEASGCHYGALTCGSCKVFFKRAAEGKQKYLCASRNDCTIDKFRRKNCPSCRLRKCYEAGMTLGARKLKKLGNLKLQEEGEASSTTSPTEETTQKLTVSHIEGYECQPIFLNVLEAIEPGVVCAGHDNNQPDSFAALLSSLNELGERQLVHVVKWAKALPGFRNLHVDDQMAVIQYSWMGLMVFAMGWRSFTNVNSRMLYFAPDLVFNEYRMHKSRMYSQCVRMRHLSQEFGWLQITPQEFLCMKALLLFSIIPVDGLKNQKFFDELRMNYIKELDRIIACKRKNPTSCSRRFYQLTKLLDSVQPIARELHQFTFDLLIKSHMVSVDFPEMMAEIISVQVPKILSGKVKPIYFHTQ
# In short: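 Luciferase luminescence is the read-out: compounds are tested for suppressing 0.5 nM R1881-driven MMTV reporter activity in MDA-kb2 cells after 16 hr at 37C.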
Compound,Potency [1],Potency [2],Potency [3],Potency [4],Potency [5],Potency [6],Potency [7],Potency [8],Potency [9],Potency [10],Potency [11],Potency [12],Potency [13],Potency [14],Potency [15],Potency [16],Potency [17],Potency [18],Potency [19]
c1csc(SSc2cccs2)c1,inactive,inactive,inactive,inactive,inactive,inactive,inactive,inactive,inactive,43.3 µM (active),43.3 µM (active),,,,,,,,
Oc1c(I)cc(I)c2cccnc12,inactive,inactive,inactive,inactive,inactive,inactive,inactive,inactive,inactive,,inactive,inactive,inactive,inactive,inactive,inactive,,,
N#[N+]c1ccc2c(S(=O)(=O)[O-])cccc2c1O,inactive,inactive,inactive,inactive,inactive,inactive,inactive,,inactive,,inactive,inactive,,inactive,,,inactive,inactive,
C=C(C)[C@@H]1CCC2=CCC[C@@H](C)[C@]2(C)C1,inactive,inactive,inactive,,inactive,inactive,inactive,inactive,inactive,inactive,inactive,inactive,,inactive,inactive,,inactive,inactive,27.3 µM (active)
O=Cc1c2ccccc2c(Cl)c2ccccc12,inactive,inactive,inactive,inactive,inactive,inactive,inactive,inactive,inactive,inactive,inactive,inactive,inactive,inactive,inactive,,,inactive,
CCC1NC(=O)c2cc(S(N)(=O)=O)c(Cl)cc2N1 (centres undefined),inactive,inactive,,inactive,inactive,inactive,inactive,inactive,inactive,inactive,inactive,inactive,inactive,inactive,inactive,inactive,inactive,,
O=C(Nc1cccc2c(=O)cc(-c3nn[nH]n3)oc12)c1ccc(OCCCCc2ccccc2)cc1,26.8 µM (active),inactive,,,21.3 µM (active),inactive,inactive,inactive,,,inactive,inactive,,inactive,inactive,inactive,inactive,,
